About 83,000 compounds went through this panel and 20% of them were active in at least one assay; those are over-represented in the sample as a whole.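 Growth was measured after 48 h exposure to one concentration of compound in 96-well plates. Values under 10 count as active.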 A number with no mark means an inactive call. The source made the active and inactive calls.
Legend:
Assay in all cases: NCI-60 one-dose screen, 48 h (100 = growth as untreated, 0 = no growth, -100 = all killed)
Conditions in all cases: 10 µM unless noted
[1] = tested on: NCI-H23 lung
[2] = tested on: NCI-H226 lung
[3] = tested on: NCI-H322M lung
[4] = tested on: HOP-62 NSCLC
[5] = tested on: NCI-H460 lung
[6] = tested on: HOP-92 NSCLC
[7] = tested on: NCI-H522 lung
[8] = tested on: A549/ATCC NSCLC
[9] = tested on: 786-0 renal
[10] = tested on: COLO 205 colon
[11] = tested on: DU-145 prostate
[12] = tested on: K-562 leukemia
[13] = tested on: MALME-3M melanoma
[14] = tested on: MDA-MB-231 breast
[15] = tested on: RXF 393 renal
[16] = tested on: SF-268 CNS
[17] = tested on: SF-295 CNS
[18] = tested on: SF-539 CNS
[19] = tested on: UACC-257 melanoma
[20] = tested on: M14 melanoma

SMILES | growth [1] | growth [2] | growth [3] | growth [4] | growth [5] | growth [6] | growth [7] | growth [8] | growth [9] | growth [10] | growth [11] | growth [12] | growth [13] | growth [14] | growth [15] | growth [16] | growth [17] | growth [18] | growth [19] | growth [20]
O=C(Nc1ccc2cc3ccc(NC(=O)NC4CCCCC4)cc3nc2c1)NC1CCCCC1 | 87.5% | 97.7% | 104% | 89.2% | 103% | 99.8% | 103% | 101% | 60.1% | 100% | 97.3% | 16.8% | 106% | 101% | 15.7% | 68.1% | 45.6% | 50.1% | 99.8% | 90.5%
CC(C)(C#N)N1CCN(c2ccccc2Cl)CC1 | 98.8% | 103% | 94.8% | 102% | 104% | 98% | 90.9% | 95.1% | 97.9% | 113% | 105% | 96.4% | 91.2% | 110% | 118% | 101% | 97.2% | 96.8% | 92.1% | 99.2%
Cc1c(C(=O)NO)sc2ncnc(Nc3ccc(NC(=S)Nc4ccccc4)cc3)c12 | 96.5% | 104% | 107% | 101% | 102% | 115% | 92.1% | 101% | 99.1% | 113% | 107% | 103% | 99.5% | 95% | 104% | 98.2% | 98.3% | 100% | 99.4% | 104%
Nc1c(Cl)cc([N+](=O)[O-])cc1Br | 93% | 93.7% | 103% | 109% | 114% | 74.8% | 88.1% | 99.6% | 87.8% | 118% | 105% | 99.1% | 107% | 101% | 98.2% | 97.1% | 74% | 114% | 91.3% | 114%
C=C(C)[C@@H]1CC[C@]2(C(=O)NCC(=O)OC)CC[C@]3(C)[C@H](CC[C@@H]4[C@@]5(C)Cc6c([nH]c7ccccc67)C(C)(C)[C@@H]5CC[C@]43C)[C@@H]12 | 68.6% | 63.5% | 85.8% | 82.8% | 74.6% | 91.1% | 60.5% | 60.7% | 75% | 86.1% | 83.8% | 44.9% | 93.9% | 82.2% | 76% | 74.7% | 76.7% | 85.1% | 75.7% | 89.5%
O=C(Nc1nc2ccc(S(=O)(=O)Nc3ccc(C4(C(F)(F)F)CC4)cc3)cc2[nH]1)c1cnccn1 | 43.6% | 54.1% | 46.6% | 51.5% | 8.38% (active) | 39.3% | 26.9% | 35.1% | 33.9% | 35.1% | 30.4% | 21.4% | 37.3% | 59.2% | 28.6% | 34.3% | 33.4% | 5.95% (active) | 48.5% | 34.7%
O=C(Cc1ccc(/C=C/C(=O)c2ncc[nH]2)cc1)Nc1ccc(C(F)(F)F)cc1 | 33.4% | 78.9% | 71.5% | 25.8% | 27.1% | 70% | 54.7% | 30.8% | -43.1% (active) | 36.3% | 16.5% | 4.21% (active) | 86.2% | 32.5% | 34% | 14.4% | 22.9% | -10.1% (active) | 82.1% | 25.1%
COc1ccc(CC(C)=C(c2ccc(OCCN(C)C)cc2)c2ccc(OCCN(C)C)cc2)cc1 | 89.3% | 88.9% | 85.8% | 82.6% | 79.6% | 37.1% | 79.5% | 77.1% | 68.1% | 67.3% | 83.1% | -28.1% (active) | 96% | 39% | 74.2% | 82.7% | 67.3% | 81.7% | 92.7% | -39.7% (active)
Nc1cc(N)c2cccnc2c1O | 35.5% | 89.8% | 78% | 69.5% | 15.2% | 72.3% | 67.2% | 63% | 89.8% | 102% | 72.7% | 37.5% | 85% | 78.6% | 74.9% | 83.4% | 63.2% | 66.1% | 76.1% | 76.5%
O=C(CCN1CCCC1)Nc1ccc2c(NCc3ccc(F)cc3)c3ccccc3nc2c1 | -39.8% (active) | 4% (active) | -4.47% (active) | -1.6% (active) | -63.4% (active) | -8.01% (active) | -50.1% (active) | -37.6% (active) | 6.33% (active) | -62.5% (active) | -38.4% (active) | 0.876% (active) | -90.4% (active) | -17.1% (active) | -15.8% (active) | -3.64% (active) | 22.8% | 3.09% (active) | -3.51% (active) | -25% (active)
COc1ccc(C(=O)/C=C/c2ccc(OCc3ccccc3)c(OC)c2)cc1OC | 59.8% | 75.8% | 43.2% | 31.4% | 47% | 11.5% | 28.9% | 13.6% | 87.9% | 74.6% | 36.7% | 20.7% | 56.4% | 55.3% | 75.1% | 43.8% | 57.1% | 83.3% | 63.2% | 83.1%
Nc1nc(N)nc(NCc2ccccc2)n1 | 97.1% | 95.4% | 95.4% | 105% | 109% | 108% | 99.3% | 101% | 102% | 119% | 112% | 89.3% | 108% | 108% | – | 100% | 100% | 100% | 110% | –
c1ccc(-c2nnc(Nc3ccc4c(c3)OCCO4)o2)c(NCc2ccncc2)c1 | 2.75% (active) | -9.34% (active) | 40.4% | 25.3% | 4.52% (active) | 77.7% | -34.5% (active) | 22.6% | 17.1% | -68.8% (active) | -22% (active) | 12.1% | 53.6% | 15.4% | – | 14.3% | 3.68% (active) | -2.94% (active) | 68.3% | –
COC(=O)N[C@H]1CCc2cc(OC)c(OC)c(OC)c2-c2ccc(SC)c(=O)cc21 | 23.3% | -3.52% (active) | 29.8% | 23.4% | 2.04% (active) | 15.2% | -17.9% (active) | 13.6% | 14.1% | -18.6% (active) | 1.4% (active) | 9.06% (active) | 37.3% | -22.3% (active) | 22.5% | 15.9% | 7.65% (active) | -27.6% (active) | 59.4% | 3.18% (active)

Reference: PubChem BioAssay (NCI)
